Compound activity (PubChem BioAssay)
Only some compounds are listed: those with a hit (about 8% of all), similar ones and a draw of the others.
KB-V1 MDR tox – kills drug-selected multidrug resistant KB-V1 cells. KB-V1 MDR cells viability, CellTiter-Glo, 72 h. Potency, µM (series often up to 46.1 µM), actives largely listed as cytotoxic. 400,000 tested, 3.4% active; further: on the % scale 0 is the no-effect control and ±100 the full control effect; nearly all actives have a fitted effect of over 60% in size
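Drug-selected KB-V1 cells, grown in DMEM lacking phenol red with 10% FBS, receive compound titrations; after three days at 37 degrees C, surviving cell ATP is quantified by CellTiter-Glo luminescence and responses normalized and curve-fitted.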
KB-3-1 tox – kills parental KB-3-1 adenocarcinoma cells. KB-3-1 viability, CellTiter-Glo ATP luminescence, 72 h. 400,000 tested, 1.4% active. AID 1347075. Potency, µM (series often up to 46.1 µM), actives largely listed as cytotoxic; further: on the % scale 0 is the no-effect control and ±100 the full control effect; nearly all actives have a fitted effect of over 60% in size
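Screening of KB-3-1 cells (DMEM, 10% FBS, phenol-red free) ran from lowest to highest compound concentration; after 72 h at 37 °C viability was read luminescently and curves fitted.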
HT1080 IDH1KD tx – kills HT-1080 cells with IDH1 knockdown | HT-1080 IDH1 knockdown viability, ATP luminescence, 48 h | Potency, µM (top dose mostly 46.1 µM), without a hit: at the highest dose activity, negative = toxicity, most hits filed as cytotoxic | 360,000 tested, 2% active;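 further: 0% = DMSO wells and -100% = cell-free medium wells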
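HT-1080-IDH1KD cells (IDH1 knocked down), 750/well in RPMI with 5% FBS, treated with compound 48 h at 37 degrees C. Viability by CellTiter-Glo luminescence, normalised to DMSO and no-cell wells; concentration-response curves classed.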
HT1080NT lethal – kills 2HG-producing HT-1080-NT fibrosarcoma cells; HT-1080-NT fibrosarcoma viability, CellTiter-Glo ATP luminescence, 48 h; Potency, µM (titrated, usually from 46.1 µM), for inactives: at the top dose activity, negative = less viability, actives largely listed as cytotoxic; 360,000 tested, 1.6% active; AID 686970;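 further: NT is the 2HG producing partner of a matched IDH1 knockdown line; 0% = DMSO-treated cells and -100% = media-only wells without cells; nearly all actives have a fitted effect of over 55% in size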
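A 48-hour cytotoxicity screen used HT-1080-NT cells plated 2 hours before compound delivery. ATP-based CellTiter-Glo luminescence measured viability, normalized to DMSO and no-cell controls.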
SW480 rereplic – inducers of DNA re-replication in SW480 colon cancer cells; SW480 DNA re-replication, Hoechst DNA content imaging, 48 h; Potency, µM (series often up to 46.1 µM), for the others: top-dose re-replication activation, actives largely listed as activators; 340,000 tested, 1.8% active; AID 624297; further: % of control where 0% means no effect; nearly all actives have a fitted effect of over 55% in size
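Readout is total intensity of Hoechst-stained nuclei, excited at 405 nm and collected at 500-530 nm. Compound treatment lasted 48 hr at 37 C in 5% CO2 before staining.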
MCF10A rerep – induces DNA re-replication in MCF 10a normal breast cells; 350,000 tested, 2.9% active; Potency, µM (series often up to 46.1 µM), for the others: top-dose activity, positive = re-replication, actives largely listed as activators; MCF 10A DNA re-replication, Hoechst nuclear intensity, 48 h; further: % of control where 0% means no effect; nearly all actives have a fitted effect of over 50% in size
* = called active by the depositor; i = inactive; ? = inconclusive; . = no result given; [ ] = dose if it differs, or a comment. The call rests on the fitted dose curve; in most records, active means well fitted curve in the direction sought with a large enough effect; inconclusive means small, poorly fitted or top-dose-only effect, or another doubt; inactive means no such curve, though single readings can be large; an effect the other way counts as inactive or inconclusive. Potency means the concentration at half of the fitted maximal effect.

SMILES	KB-V1 MDR tox	KB-3-1 tox	HT1080 IDH1KD tx	HT1080NT lethal	SW480 rereplic	MCF10A rerep
COc1ccc(NC(=O)CCNC(=O)C2CCN(S(=O)(=O)c3ccc(OC)cc3)CC2)cc1	i	i	4.3%	3.6%	?	15.6%
CCOC(=O)c1ccc(NC2=CC(c3ccc(O)c(OCC)c3)N(c3ccc(C(=O)OCC)cc3)C2=O)cc1 (stereo not drawn)	i	i	.	.	.	.
Cc1ccccc1CSc1nnc(-c2ccco2)n1Cc1ccco1	i	i	-5.3%	6.5%	-1.0%	?
CCOc1ccc(Br)cc1C1=CC(=O)C[C@H](c2ccc(OC)cc2)C1	16.4µM*	5.8µM*	5.8µM*	?	7.31µM*	2.91µM*
Cc1cc(NC(=O)c2noc3c2CCc2ccccc2-3)no1	i	i	2.8%	1.5%	-5.2%	2.0%
CCN(CC)c1ccc(-n2c(C)c(C(C)=O)c(C(C)=O)c2C)cc1	18.4µM*	?	-5.9%	-7.7%	-11.6%	14.5%
COc1cccc(-c2nc(N3CCCC3)c3ccccc3n2)c1O	i	i	5.3%	9.3%	1.3%	?
Cc1noc(C)c1COc1cccc(C(=O)OCC(=O)N2CC(=O)Nc3ccccc32)c1	?	1.46µM*	1.84µM*	?	9.2µM*	1.84µM*
Cc1cc2nc(-c3ccc[nH]c3=O)[nH]c2cc1C	?	i	18.4µM*	18.4µM*	16.7%	15.8%
Cc1ccc(S(=O)(=O)NCCC(c2ccc(F)cc2)c2ccco2)cc1 (stereo not drawn)	20.6µM*	?	-22.7%	-8.3%	6.2%	?
O=C(c1ccccc1)N1CCC(c2nc(-c3ccc(S(=O)(=O)NCC4CCCO4)cc3)no2)CC1 (stereo not drawn)	9.2µM*	8.2µM*	-2.9%	?	7.5%	?
Cc1ccccc1-n1c(C)nnc1SCC(=O)NCC1CCCO1 (stereo not drawn)	i	i	22.4µM*	?	2.1%	-2.4%
CCOc1ccccc1NC(=O)C1CCN(S(=O)(=O)c2ccccc2)CC1	?	i	.	.	.	.
Cc1ccc2ccc3cccnc3c2n1	?	11.6µM*	-19.0%	-5.4%	?	11.5%
CN1CCN(C(c2ccc(Cl)cc2)c2cc(Cl)c3cccnc3c2O)CC1 (stereo not drawn)	?	?	23.1µM*	?	11.0%	?
O=C(c1ccc2c(=O)n(-c3ccccc3)c(=S)[nH]c2c1)N1CCCCC1	?	7.31µM*	-27.1%	-27.3%	-2.8%	?
Cc1ccc(OCc2nc3c4c(ncn3n2)-c2ccccc2CC42CCCC2)cc1	?	i	8.2%	6.8%	-54.8%	-43.0%
Cc1ccc(C)c(N2CCN(C(=O)CS(=O)(=O)c3cccc4nsnc34)CC2)c1	i	i	.	.	.	.
O=C(c1ccc(Cl)c(S(=O)(=O)N2CCc3ccccc32)c1)N1CCN(c2ccccc2O)CC1	18.4µM*	i	?	-20.6%	15.2%	?
O=C(NCCCN1CCOCC1)c1cccc(S(=O)(=O)N2CCc3ccccc3C2)c1	i	i	-1.9%	0.8%	21.6%[1.84 µM]	?
O=C(NCC(c1cccs1)N1CCOCC1)c1ccc([N+](=O)[O-])cc1 (stereo not drawn)	i	i	5.8%	11.0%	-3.3%	6.9%
Cn1c(SCC(=O)NCC2CCCO2)ncc(C(=O)Nc2ccc(F)cc2)c1=O (stereo not drawn)	i	?	6.8%	2.4%	1.9%	24.7%
Nc1c(C(=O)NCc2ccco2)c2nc3ccccc3nc2n1CCc1ccccc1F	?	?	-14.6%	-13.9%	5.8µM*	2.59µM*
Cc1ccccc1N=C1SC(CC(=O)Nc2ccc3ccccc3c2)C(=O)N1Cc1ccccn1 (stereo not drawn)	20.6µM*	?	-2.8%	?	?	18.7%
COc1ccc(NS(=O)(=O)c2cc(OC)ccc2NC(=O)c2cc(C)oc2C)cc1	?	?	5.8µM*	5.8µM*	13µM*	13µM*
SMILES	KB-V1 MDR tox	KB-3-1 tox	HT1080 IDH1KD tx	HT1080NT lethal	SW480 rereplic	MCF10A rerep
COc1ccccc1NS(=O)(=O)c1cccc(NC(=O)Nc2ccccc2)c1	20.6µM*	?	-9.4%	-9.0%	?	17.0%
Cc1ccccc1CNC(=O)c1ccc(NC(=O)c2nsc3ccccc23)cc1	i	i	.	.	.	.
CCNC(=S)NNC(=O)c1csc(C(C)C)c1	20.6µM*	?	3.1%	-0.6%	-2.1%	-3.2%
CCN(CC(=O)Nc1ccccc1OC)C(=O)c1ccc2[nH]c3c(c2c1)CC(C)CC3 (stereo not drawn)	i	?	?	?	-8.9%	18.4µM*
COc1ccccc1N1CCN(c2cc(=O)n(Cc3ccc(F)cc3)c(=O)[nH]2)CC1	?	5.17µM*	?	11.6µM*	16.4µM*	?
COc1ccc(C(=O)Nc2ccccc2C(=O)N/N=C/c2ccncc2)cc1OC	?	?	25.9µM*	25.9µM*	-82.5%	2.4%
COC(=O)C1=C(O)/C(=C\c2ccc(OCC(=O)Nc3ccccc3OC)cc2)N=C1C	i	i	12.0%	13.9%	6.6%	-0.5%
COc1ccc(N(CC(=O)Nc2cccc(C)c2)S(=O)(=O)c2c(C)noc2C)cc1	i	i	2.6%	2.8%	2.8%	4.9%
CC(=O)Nc1cccc(OCc2cccc([N+](=O)[O-])c2)c1	13µM*	?	6.2%	5.2%	1.7%	2.6%
COC(=O)[C@@H]1CCCN1S(=O)(=O)Cc1ccccc1	i	i	.	.	.	.
Cc1ccc(S(=O)(=O)Nc2ccc(SC(F)F)cc2)c(C)c1	16.4µM*	i	-11.0%	-1.3%	0.6%	?
Oc1ccc(C2C=C(c3ccc(F)cc3)Nc3ncnn32)cc1 (stereo not drawn)	i	i	13.6%	-1.3%	10.3µM*	8.0%
CCOCCCNC(=O)c1cc2c(-c3ccc(Cl)cc3)nn(C)c2s1	i	i	?	-1.0%	17.5%	9.4%
Cc1cc2cc(CN(Cc3ccco3)C(=S)NCC3CCCO3)c(=O)[nH]c2cc1C (stereo not drawn)	9.2µM*	i	10.3%	2.0%	13.5%	3.1%
Cc1ccc(-c2noc(CSc3nnc(Cc4ccccc4)n3-c3ccc(Cl)cc3)n2)cc1	18.4µM*	?	?	?	?	?
CCc1c(-c2cccc(Br)c2)ncn1Cc1cccc(-c2ccccc2)c1	i	?	?	-92.8%	.	.
COCCn1c(SCC(=O)c2ccc(OC)cc2)nc2cc(C(=O)NC3CCCC3)ccc2c1=O	i	i	.	.	.	.
COc1ccc2c(c1)cc1c(=O)n(CC(=O)NC(C)C)nc(C)n12	?	i	.	.	.	.
